According to PubChem BioAssay AID1259336 (Sattelle Laboratory, UCL Respiratory, Division of Medicine, …, 2017):

Assay: C. elegans growth inhibition, whole organism, log2 fold change (AID 1259336);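 also: growth scored by imaging after five days at 20 °C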
Conditions: anthelmintic screen, stronger effect = lower value; in the data active = log2 fold change growth below about -1.8; inactive = the rest

log2 fold change growth, inactive:
COc1cccn2c(C(=O)N3CCCCC3)c(C(F)(F)F)nc12 0.258
COc1ccccc1OCCCCn1c(C2CC2)nc2ccccc21 0.559
CC(C)(C)OC(=O)N1CCN(c2nccc(-c3ccc(-c4ccc(Cl)cc4)s3)n2)CC1 0.151
CCOc1ccccc1N[C@@H](C)C(=O)Nc1cc(C(F)(F)F)ccc1N1CCOCC1 -1.5
COc1cccc(-n2nnnc2S(=O)(=O)Cc2ccccc2)c1 0.034
COc1cccc(OCC(=O)c2ccc(Br)cc2)c1 -0.945
O=C(Nc1cccc(Cl)c1)c1cnc(N2CCN(c3ccncc3)CC2)c(Cl)c1 -0.57
CN1CCN(CCCOc2ncc(Nc3ncc(-c4ccc(C(F)(F)F)c(F)c4)nc3C(N)=O)cn2)CC1 -0.568
CC(C)(C)n1nc(Cc2cccc3ccccc23)c2c(N)ncnc21 -0.527
COc1ccc(Nc2ccccc2NC(=O)c2ccc(=O)[nH]c2)cc1 -0.31
O=[N+]([O-])c1cn2c(n1)OC[C@@H](OCc1ccc(OC(F)(F)F)cc1)C2 -0.142
COc1ccc(Cn2cnc3c(-c4ccco4)nc(Cl)nc32)cc1 -0.325
COc1cc(C(F)(F)F)nc2ccc(C)c(N)c12 0.198
COc1cccc(-c2nc3c(N4CCCC4)cccc3n2C[C@H]2CCCN2)n1 0.434
Nc1nc2ccc(-c3cncc(Oc4ccc(F)cc4)c3)cc2[nH]1 0.264
COc1cc(Br)cc2cc(C(=O)Nc3cccc(C(F)(F)F)c3)c(=O)oc12 0.421
COc1cc(OC)cc(C(=O)NC[C@H]2Cc3cc(Cl)cc(-c4ccncc4)c3O2)c1 -1.17
O=C(NC1CC1)c1ccc(N2CCC(Cc3ccccc3)CC2)nc1 0.0189
CCn1cnc2c(Nc3cc(F)cc(F)c3)nc(C#N)nc21 -0.053
O=C(C1CCCCC1)N1CC(=O)N2CCc3ccccc3[C@@H]2C1 0.303
CC1(C)Cc2c(c(N3CCOCC3)nc3snc(Br)c23)CO1 0.562
Cc1ccccc1C(=O)N1NC(=Nc2ccccc2)SC1(C)C -0.306
CCOc1ccc2cc(-c3nn(C(C)(C)C)c(N)c3C(N)=O)cnc2c1 -0.647
Cc1cc(Cl)ccc1NC(=O)CCc1ccc(S(=O)(=O)NCC(C)C)cc1 -0.221
CS(=O)(=O)N1CCC(Cn2nc(Cc3cccc4ccccc34)c3c(N)ncnc32)CC1 -0.695
Cc1cc(NC(=O)c2ccc(S(=O)(=O)N(Cc3ccccc3)C(C)C)cc2)no1 -0.0868
O=C1COCc2ccc(Br)cc2N1Cc1ccc(C(F)(F)F)cc1 -0.402
CNC(=O)[C@@H]1Cc2ccccc2N1C(=O)Cc1ccc(F)cc1 0.145
C[C@H]1COc2c(N3CCN(C)CC3)c(F)cc3c(=O)c(C(=O)O)cn1c23 0.473
CC[C@@H]([C@H](C)O)n1ncn(-c2ccc(N3CCN(c4ccc(OC[C@@H]5CO[C@@](Cn6cncn6)(c6ccc(F)cc6F)C5)cc4)CC3)cc2)c1=O -1.34
CN(C)CCNC(=O)N1CCCN(c2ncnc3cc(-c4ccccc4)sc23)CC1 -0.255
CCCNC(=O)N1CCC2(CC1)CC(=O)c1cc(C)ccc1O2 -0.181
CCOC(=O)c1noc(N)c1-c1ccccc1 0.292
CCOc1ccccc1C(=O)Nc1cccc(-c2nc3ncccn3c2C)c1 -0.256
Cc1nnc(NC(=O)c2cn(-c3ccccc3)nc2-c2ccccc2C)o1 -0.302
N#Cc1ccc(-c2ccc(OCC(N)=O)cc2)cc1 -0.349
C[C@@H](c1cc(Cl)cc(Cl)c1)N(C)c1ncc2c(N)nc(N)nc2n1 -0.371
c1ccc(Oc2ccc(-c3cncc(-c4ccc5[nH]ccc5c4)n3)cc2)cc1 -1.03
CCS(=O)(=O)N(Cc1ccco1)Cc1cc2ccc(C)cc2[nH]c1=O 0.443
